# Laboratory results as given in PubChem BioAssay AID1117361 (Southern Research Institute, 2015).
# Hit rate of the full screen: of about 3,600 compounds, about 900 (25%) were called active. Not all results are given here. Measured potencies and affinities stand elsewhere. A number with no mark means an inactive call. The rule behind the calls is not given here.
# Molecular target: Protein Tat (Human immunodeficiency virus type 1 group M subtype B (isolate HXB2)) (UniProt P04608)
# Assay: inhibitors of Tat binding to TAR RNA, dose response, counter-screen for Vif-APOBEC3G degradation inhibitor project, biochemical, fluorescence polarization, FAM-labeled TAR RNA (AID 1117361)
# Conditions: outcome: dose series up to 100 µM unless noted; series mostly up to 100 µM; inhibition: at the top concentration
SMILES,outcome,inhibition
Oc1c(C(c2ccccc2)N2CCN(Cc3ccccc3)CC2)sc2ncnn12 (stereo not drawn),inactive,
Fc1ccc(C(CCCn2nnc(-c3cccnc3)n2)c2ccc(F)cc2)cc1,inactive,
Cc1nc2cc(NC(=O)Nc3ccc(N4CCOCC4)cc3)ccc2n1C,inactive,
Cc1cc(CN2C(=O)c3ccccc3C2=O)cc(N2CCOCC2)c1,inactive,
Oc1ccccc1/C=N/Nc1nccnc1Cl,,5.46%
COc1ccc(/C=C/c2nnc(NC(=O)CSc3ccc(C)cc3)s2)cc1,inactive [at 50 µM],
COC(=O)C(NC(=O)c1ccco1)(Nc1nc(C)cs1)C(F)(F)F (stereo not drawn),,8.78%
COC(=O)c1ccc(CSc2nc3ccccc3c(=O)n2-c2ccc(OC)c(OC)c2)o1,,3.38%
COC(=O)c1cc(OC)c(OC)cc1NC(=O)c1ccco1,inactive,
C=CCN1C(=O)CSc2ccc(C(=O)NCc3ccco3)cc21,,10.9%
C=CCN1C(=O)c2ccc(C(=O)N3CCN(c4ccccc4OC)CC3)cc2C1=O,inactive,
CCn1cc(C(=O)NCc2ccco2)c2cc(OC)c(OC)cc2c1=O,,2.73%
CCOC(=O)C1=C(CNCCc2ccc(Cl)cc2)NC(=O)NC1c1ccc2c(c1)OCO2 (stereo not drawn),inactive,
CCSc1nnc(NC(=O)c2ccc3ccccc3n2)s1,,7.43%
Cc1cc(C)n(-c2nc(Nc3ccccc3C(F)(F)F)nc(-n3nc(C)cc3C)n2)n1,inactive,
O=C(CSc1ccc2nnc(-c3cccnc3)n2n1)NCC1CCCO1 (stereo not drawn),inactive,
Cc1c(NC(=O)/C(C#N)=C/C2CC=CCC2)c(=O)n(-c2ccccc2)n1C (stereo not drawn),,6.08%
O=C(c1ccccc1Cl)N(C(=O)c1ccccc1Cl)c1nccc(-c2cccs2)n1,,6.08%
O=[N+]([O-])c1ccc(/C=N/Nc2nc(N3CCCC3)nc(N3CCCC3)n2)o1,,7.01%
Cc1ccccc1Cn1cc(NC(=O)c2cc(C3CC3)on2)cn1,,8.25%
CCOC(=O)N1CCN(C(=O)C2CCCN(S(=O)(=O)c3ccc(C)cc3)C2)CC1 (stereo not drawn),,12.2%
CCN1CCN(c2ccc(S(=O)(=O)N3CCCCC3)cc2NC(=O)Cc2ccc(Cl)c(Cl)c2)CC1,inactive,

SMILES,outcome,inhibition
Clc1ccc(Nc2nc(C3CC3)cs2)cc1,inactive,
CCN(c1cccc(C)c1)S(=O)(=O)c1cnc[nH]1,inactive,
Cn1nc(-c2ccc(Cl)cc2)c2cc(C(=O)NCCCN3CCOCC3)sc21,,3.38%
Cn1nc(-c2ccc(Cl)cc2)c2cc(C(=O)N3CCN(C(=O)c4ccco4)CC3)sc21,,2.03%
O=C(O)CC(Cn1cnnn1)c1ccccc1 (stereo not drawn),,12.4%
COc1ccc(Cl)cc1N(C)C(=O)CCNC(=O)Cn1cnc2ccccc2c1=O,,6.82%
Cc1csc(=O)n1CC(=O)OCC(=O)c1ccc(Br)cc1,inactive,
CCOc1cccc(CN2CCCC(C(=O)Nc3cccc(-n4cccn4)c3)C2)c1 (stereo not drawn),,7.68%
CC(=O)Nc1ccc(S(=O)(=O)Nc2nnc(C(C)C)s2)cc1,inactive,
N#Cc1nc(-c2ccco2)oc1N1CCN(c2ccccc2)CC1,inactive,
CSc1nc(N2CCOCC2)c2c(c1C#N)CC(C)(C)OC2,,4.73%
CCOc1cc(S(=O)(=O)N(CC)CC)c(OCC)cc1-n1cnnn1,,5.41%
Cc1nnc(NC(=O)c2ccc(S(=O)(=O)N(C)Cc3ccccc3)cc2)o1,,3.41%
CC1(C)CC(Nc2ccc(Nc3ccccc3)cc2)CC(C)(C)N1,inactive,
CCC1=C2CC[C@H]3C(=O)NC(=O)[C@H]3[C@H]2[C@@]2(Cc3ccccc3)C(=NCC(=O)OC)OC(=O)N2C1=O,,1.65%
Nc1nc(Sc2ccc([N+](=O)[O-])c3nonc23)c2[nH]cnc2n1,,18.4%
Nc1nc(SCc2nc3scc(-c4ccccc4)c3c(=O)[nH]2)n[nH]1,,3.67%
S=c1[nH]nc(Cn2nnc3ccccc32)n1-c1ccccc1,inactive,
COc1ccccc1C(=O)Nc1ccc(-c2nnc(SCC(=O)O)n2C)cc1,,18.1%
Cc1cc(C(=O)NNC(=O)CCC2CCCCC2)c(C)o1,inactive,
Cc1cc(/C=C2\SC(=S)NC2=O)c(C)n1C,,4.34%
CCOC(=O)c1c(-c2cccs2)csc1NC(=O)CC(C)C,,5.41%

SMILES,outcome,inhibition
CC(=O)C1CCN(Cc2ccccc2)CC1,,13%
Cc1ccc(-n2nc(C(=O)O)c3ccccc3c2=O)cc1C,,0.68%
Cc1c(C=O)c(C=O)c(C)n1Cc1ccccc1,,11.6%
Cc1ccc(C(=O)N2CCN(c3ccccc3)CC2)cc1C,,10.9%
O=C(O)c1ccc(N2C(=O)c3cccnc3C2=O)cc1,inactive,
Cc1cc(/C=N/n2cnnc2)c(C)n1-c1cccc(Cl)c1,,14.9%
O=C(OC(C(=O)NCc1cccs1)c1ccccc1Cl)c1ccco1 (stereo not drawn),inactive,
O=S(=O)(c1cccc2ccccc12)n1nnc2ccccc21,,2.7%
O=C(OCn1cncn1)c1ccc(Cl)cc1Cl,,0.68%
CC(C)(C)OC(=O)N1CCC[C@H]1c1nnc(SC/C=C/c2ccccc2)o1,,9.46%
Clc1ccc(C2=Nn3c(nnc3-c3cc(-c4ccccc4)n[nH]3)SC2)cc1,,8.78%
O=C(O)c1ccc2c(c1)N(Cc1cccc(F)c1)C(=O)CS2,inactive,
Cc1cc(NS(=O)(=O)c2cc(Cl)sc2Cl)no1,,4.34%
O=C(O)c1cc(-c2ccccc2)on1,inactive,
COc1ccc(C(=O)N2CCCC(C(=O)N3CCCCCC3)C2)cc1 (stereo not drawn),,4.05%
Cc1ccc(S(=O)(=O)N(C)CC(O)Cn2c3ccccc3c3ccccc32)cc1 (stereo not drawn),,6.08%
COc1cc(/C=C2/C(=O)N(c3ccc(Br)cc3)N=C2C)cc(OC)c1OC,,5.68%
CC(=O)Nc1ccc(OCC(=O)N2CCc3ccccc3C2)cc1,inactive,
CCn1ncc(/C=C/C(=O)NCc2cn(C)nc2C)c1C,,4.05%
Cn1c(=O)cc(SCC(=O)NCCCN2CCOCC2)c2ccccc21,inactive,
O=C(c1ccccc1)N1CCN(c2ccc(Cl)cc2)CC1,,12.8%
Cc1ccc(-c2nc(-c3ccccc3)no2)cc1,inactive,

SMILES,outcome,inhibition
Cc1cccc(C)c1NC(=O)Cn1c(=O)n(CCCC(=O)NCc2ccco2)c(=O)c2sccc21,,1.36%
NS(=O)(=O)c1ccc(N=Nc2ccc(=O)[nH]c2O)cc1,,5.01%
COc1cc(NC(=O)CSCC(=O)N(C)C2CCCCC2)cc(OC)c1,,1.65%
Cc1ccccc1OCC(=O)OCC(=O)c1ccc(OC(=O)c2ccccc2)cc1,,3.67%
c1coc(CNc2nc(-c3cccs3)cs2)c1,,20.6%
Cc1ccc(Nc2nc(C(=O)NCc3ccco3)cs2)cc1,,12.8%
COCCOC(=O)CC1=NC(=O)CS1,inactive,
Cc1cc(C(F)F)n2ncc(C(=O)NCc3ccccc3C(F)(F)F)c2n1,inactive,
Cc1cc(C)c(Cc2c(C)nc3c(C(=O)NCc4ccco4)cnn3c2C)c(C)c1,,2.73%
COc1cc(OC)cc(C(=O)NC(=S)N2CCN(c3ccc(C(F)(F)F)cc3[N+](=O)[O-])CC2)c1,,2.7%
CSCCC(NC(N)=O)C(=O)NCc1ccc(Cl)cc1 (stereo not drawn),,2.7%
COc1ccc(N2C(=O)CC(Sc3nc(C)c4c(n3)CCCC4)C2=O)cc1 (stereo not drawn),,6.08%
CC(C)(C)c1ccc(S(=O)(=O)N2CCCCC2)cc1,,17.3%
O=S(=O)(c1ccc(S(=O)(=O)N2CCCC2)cc1)N1CCCCCC1,inactive,
CC1=C(C(=O)OCCOc2ccccc2)C(c2ccc(C)o2)C2=C(CC(C)(C)CC2=O)N1 (stereo not drawn),,2.05%
CCN(CC)S(=O)(=O)N1CCC(C(=O)NCC2COc3ccccc3O2)CC1 (stereo not drawn),inactive,
N/C(=N\OC(=O)COc1ccc([N+](=O)[O-])cc1)c1cccnc1,inactive,
O=C(NCc1cccc(F)c1)C1CCN(S(=O)(=O)Cc2ccccc2)CC1,inactive,
O=C(CSc1nnc(Cc2ccc(Cl)cc2)o1)Nc1ccccc1,inactive,
CC1CCCC(NC(=O)Cn2cc3c(n2)CCCCC3)C1C (stereo not drawn),inactive,
COCCn1cc(C(=O)NCc2cccs2)c2c3ccccc3n(C)c2c1=O,,12.8%
Cc1ccc2c(c1)N=C(c1ccc(Cl)cc1)CO2,,11.6%

SMILES,outcome,inhibition
COc1ccc(NC(=O)Nc2cccs2)cc1OC,,10.9%
CCOC(=O)C1CCCN(c2c(NCCN(CC)c3ccccc3)c(=O)c2=O)C1 (stereo not drawn),,1.35%
CCOC(=O)C1CCCN(C(=O)c2ccc3c(c2)OCO3)C1 (stereo not drawn),inactive,
COc1cc(C(=O)Oc2cccc(Nc3ncnc4ccccc34)c2)cc(OC)c1OC,,3.41%
COc1ccc2c(c1)C1CC(C)(NC(=O)C1C(=O)c1ccccc1)O2 (stereo not drawn),,2.03%
COc1cc(/C=N/N=C2/NC(=O)C(c3ccccc3)S2)ccc1O (stereo not drawn),inactive,
COc1ccc(/C=N/N=C2/NC(=O)C(c3ccccc3)S2)c(OC)c1 (stereo not drawn),,5.41%
Cc1[nH]c2ccccc2c1C(=O)CN1C(=O)NC(C)(c2ccc(Cl)cc2Cl)C1=O (stereo not drawn),,3.41%
CCN(CC(=O)NCc1cccs1)C(=O)c1ccc([N+](=O)[O-])o1,inactive,
Cc1cc(C)n2nc(C(=O)OCC(=O)N(C)CC(=O)Nc3ccc(F)cc3)nc2n1,,10.7%
COc1ccc(C(=O)Nc2cccnc2)cc1S(=O)(=O)N1CCOCC1,,6.76%
COc1ccc(-c2cc(C(=O)N(C)CC(=O)Nc3ccccc3Br)c3ccccc3n2)cc1OC,inactive,
CN(CC(=O)Nc1cccc(F)c1)C(=O)c1cc(-c2ccco2)nc2ccccc12,,16.4%
COc1cccc(NC(=O)CN(C)C(=O)CCCc2nc3ccccc3s2)c1,,1%
COc1ccc(OC)c(NC(=O)COC(=O)c2ccc(OC)c(S(=O)(=O)N3CCOCC3)c2)c1,,0.82%
CC(=NC1CCCC1)c1c(C)[nH]n(-c2nc3ccccc3s2)c1=O,inactive,
c1ccc(-c2cc(-c3nnc4n3N=C(c3ccc5ccccc5c3)CS4)[nH]n2)cc1,,2.03%
O=[N+]([O-])c1cccc(/C(=N/N=C/c2ccccc2Br)C23CN4CN(CN(C4)C2)C3)c1,inactive [at 50 µM],
COC(=O)c1c(NC(=O)COC(=O)c2ccc(NC(=O)CC#N)cc2)sc2c1CCCCC2,,4.95%
O=C(CSc1nc2cc([N+](=O)[O-])ccc2n1-c1ccccc1)NCc1ccc2c(c1)OCO2,inactive,
